Bioassay records deposited in PubChem by National Center for Advancing Translational Sciences (NCATS).
HCMV antiviral = human cytomegalovirus inhibition. AID 1259415. 410,000 compounds, 4.5% hits. activity change, negative = inhibition, % at 57.5 µM. HFF cells, HCMV-luciferase reporter, 72 h; hits give low values; in the data active means activity change below about -60%; inconclusive means no clear call, values can overlap the other calls; inactive means above about -39%
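Luciferase read-out from HCMV-luciferase-infected HFFs (MOI 1 PFU/cell) 72 h post infection at 37C; compounds added after 16 h cell attachment; activity normalized between buffer-only basal and Salinomycin (10uM) inhibitor controls.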
Pf growth 96h = P. falciparum growth inhibition at 96 hours. P. falciparum luciferase reporter growth, 96 h. Potency, µM (top dose mostly 28.7 µM), for the others: at the highest dose activity change, negative = inhibition, usual class: inhibitors. 320,000 compounds, 6.9% hits; further: potency means the concentration at half of the fitted maximal effect
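Delayed-death screen, second-generation endpoint: infected erythrocytes, 2% hematocrit, 0.05% parasitemia final; 96 hours at 37 C, 5% CO2; luciferase detection reagent; luminescence decrease equals reduced growth.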
Lassa entry inh = blocks Lassa virus binding to or entry into cells; AID 540256; Potency, µM (top dose mostly 37.9 µM), for inactives: at the highest dose activity change, negative = inhibition, actives largely listed as inhibitors; Lassa virus pseudotype entry inhibition, cell reporter; 300,000 compounds, 1.2% hits; calls by dose curve; tested in HEK293 cells; further: potency means the concentration at half of the fitted maximal effect; nearly all actives have a fitted effect of over 50% in size
Pf growth 48h = P. falciparum growth inhibition at 48 hours (one generation) | AID 504832 | Potency, µM (highest dose often 28.7 µM), for the others: at the top dose activity change, negative = inhibition, most hits filed as inhibitors | P. falciparum luciferase growth in erythrocytes, 48 h | 310,000 compounds, 5.9% hits; further: potency means the concentration at half of the fitted maximal effect
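Luminescence readout; reporter = integrated firefly luciferase in P. falciparum. RBC culture at 2% hematocrit, 0.1% parasitemia final, 37 C/5% CO2; decreased signal taken as growth inhibition.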
HCV inh = inhibitors of hepatitis C virus infection; Huh7.5.1 HCVcc-Cre infection, luciferase reporter, 44 h; Potency, µM (titrated, usually from 41.8 µM), for the others: at the top dose activity change, negative = inhibition, actives largely listed as inhibitors; 340,000 compounds, 3.4% hits; AID 651820; further: potency means the concentration at half of the fitted maximal effect
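Seed cells (1,000/well) for 4 h; treat with compound and infect with HCVcc-Cre, moi about 0.5. Incubate 44 h, then detect luciferase activity.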
Marburg entry inh = inhibitors of Marburg virus binding or cell entry; 300,000 compounds, 1.8% hits; AID 540276; Potency, µM (titrated, usually from 37.8 µM), for the others: at the highest dose activity change, negative = inhibition, most hits filed as inhibitors; Marburg virus pseudotyped entry inhibition, cell reporter; calls by dose curve; tested in HEK293 cells; further: potency means the concentration at half of the fitted maximal effect
Starred values were filed as active, the others as inactive; ? = inconclusive; . = no result shown; + = active, no number; [ ] = another dose, or the depositor's remark. Compounds with a hit are over-represented: about 14% of the library has one in this group of screens. Unless noted, the call rests on the fitted dose curve; in most records, active means well fitted inhibition curve with a large enough effect; inconclusive means small, poorly fitted or top-dose-only effect, or another doubt; inactive means no such curve, though single readings can be large or run the other way. On the % scale 0 is the no-effect control and ±100 the full control effect.

SMILES | HCMV antiviral | Pf growth 96h | Lassa entry inh | Pf growth 48h | HCV inh | Marburg entry inh
Cc1cc(NCCN2CCOCC2)n2ncc(-c3ccccc3)c2n1 | 223 | 167% | ? | 146% | ? | ?
CCOC(=O)Cc1cnc(NC(=O)Cn2nnc(-c3ccc(OCC)cc3)n2)s1 | -16 | 6.6µM* | -1% | 0% | -18% | ?
O=C(OCC1CCCO1)c1ccc2c(c1)N(Cc1cccc(Cl)c1)C(=O)c1ccccc1S2(=O)=O (stereo not drawn) | 13 | . | -6%[46.1 µM] | . | . | .
CCOC(=O)c1cccc(NC(=O)CCn2cccc2)c1 | -8 | 16% | 8.9µM* | 0% | -4% | -26%
CCn1c(=O)n(CC)c2cc(N)ccc21 | 137 | -17% | . | ? | -28% | .
Cc1ccc(N2CN(CCc3ccccc3)CNC2=S)cc1 | 15 | ? | . | 9.3µM* | 5% | .
CS(=O)(=O)c1cnc(-c2cccnc2)nc1N | -91* | 42% | -8% | 24% | 15% | 1%[46.1 µM]
CCN=C1SC(CC(=O)NCCc2ccc(OC)c(OC)c2)C(=O)N1CC (stereo not drawn) | 91 | 5% | 0% | 3% | 8% | 5%
CCCOc1ccccc1/C=C1\SC(N2CCCCC2)=NC1=O | -82* | ? | ? | ? | 10µM* | ?
CCCc1cc(=O)n2[nH]c(SCc3ccc(Cl)cc3)nc2n1 | -28 | 23% | . | 17% | 1% | .
O=C(NCc1cccc(Cl)c1)C1CCCN(c2nn3cc(-c4ccc(F)cc4)nc3s2)C1 (stereo not drawn) | + | . | -6%[46.1 µM] | . | . | .
CC[N+](C)(C)c1cccc(O)c1 | -3 | 1.7µM* | -9% | ? | 2%[8.37 µM] | ?
CN(Cc1ccc(C(C)(C)C)cc1)C(=O)c1ccc2c(=O)n3c(nc2c1)CCC3 | -12 | ? | -15%[46.1 µM] | 13µM* | -11% | -8%
Oc1ccccc1N1CCN(C(=S)Nc2ccc(SC(F)F)cc2)CC1 | ? | 15% | 5µM* | 21% | ? | ?
Cc1cccc(NC(=O)c2ccc(C3SCC(=O)N3CCc3ccccc3)cc2)c1 (stereo not drawn) | ? | 3% | ? | ? | ? | ?
CC(C)C(c1nnnn1Cc1ccccc1)N1C(=O)C(=O)c2ccccc21 (stereo not drawn) | -30 | . | . | . | . | .
CN(C)CC(O)COc1cccc(OCC(O)CN(C)C)c1 (stereo not drawn) | -15 | ? | -8% | ? | 17% | ?
O=C(CN1CCN(c2ccccc2)CC1)Nc1ccccc1Sc1ccccc1 | -29 | 9.3µM* | ? | ? | ? | 4.5µM*
Cc1ccc(NCc2nnc3n2CCCCC3)cc1Cl | 42 | . | -9%[46.1 µM] | . | . | .
Cc1scc(CN2CCN(c3ccccc3F)CC2)c1C | -12 | . | 28%[46.1 µM] | . | . | .
NNC(=O)CSc1c(-c2ccccc2)c2cc(Cl)ccc2[nH]c1=O | ? | 13µM* | 4%[46.1 µM] | ? | 13% | 9%[46.1 µM]
CC1(C)N=C(N)N=C(N)N1c1ccc(OCC(=O)Nc2ccccc2)c(Cl)c1 | -95* | . | . | . | . | .
c1ccc2c(Nc3ccc(N4CCOCC4)cc3)nc(N3CCOCC3)nc2c1 | 19 | -24% | ? | ? | ? | ?
C=CCN=c1scc(-c2ccc(F)cc2)n1/N=C/c1ccccn1 | -85* | ? | ? | ? | ? | ?
COc1ccccc1OCC(=O)N(Cc1nc(-c2ccccc2)no1)C1CCCCC1 | 14 | . | -23% | 13µM* | 11µM* | ?
O=C1c2ccccc2C(=O)N1Nc1ccccc1 | 4 | 228% | -19% | 5% | 31% | ?
CCOC(=O)c1oc2ccccc2c1NC(=O)c1ccc2c(c1)OCO2 | -5 | 13µM* | 1% | 12% | 16% | ?
